An excerpt weighted towards active compounds, which were near 5.7% of everything screened.
AHR activator = activators of human aryl hydrocarbon receptor; P35869; AHR-responsive luciferase reporter cells, luminescence; activation, % at 5 µM; hit rate 2.5% among 320,000; in the data active means activation above about 47%;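 further: 0% = vehicle wells and 100% = reference agonist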
hgDAF-12 ag = hgDAF-12 agonism, primary luciferase screen; HEK293 GAL4-hgDAF12 UAS-luciferase reporter, agonist luminescence; normalized to butyrate control; activation, % at 6.8 µM; hit rate 1.8% among 370,000;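 active means activation above a cutoff set at the mean of all screened compounds plus 3 SD, cut at about 10% in these data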;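 further: 0% = DMSO wells and 100% = sodium butyrate wells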
DAX1 inh-1 = inhibitors of DAX1 repression of SF-1 activated StAR promoter; hit rate 1.1% among 370,000; inhibition, % at 6.8 µM; HEK293T StAR-luciferase reporter, SF-1/DAX-1 repression relief;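 active means inhibition above the mean over all tested compounds plus 3 SD, cut at about 3.6% in these data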;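 further: 0% = DAX-1 cells with DMSO and 100% = cells lacking DAX-1 with DMSO; higher inhibition means more luminescence from relief of DAX-1 repression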
ssDAF-12 act = activators of S. stercoralis DAF-12 nuclear receptor. HEK293 ssDAF-12/GRIP1 lit1-tk-luc reporter, luminescence; % of 3 µM dafachronic acid response. activation, % at 6.8 µM. hit rate 1% among 370,000. AID 652126;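 active means activation above the mean over all tested compounds plus 3 SD, cut at about 0.9% in these data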;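 further: 0% = DMSO-only wells and 100% = 3 µM delta7-dafachronic acid wells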
DAX1 inh-2 = NR0B1 (DAX1) inhibition. hit rate 0.99% among 340,000. HEK293 Gal4-DAX1 luciferase reporter, luminescence. inhibition, % at 6.75 µM. P51843;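 active means inhibition above the mean over all tested compounds plus 3 SD, cut at about 4.2% in these data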;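 further: 0% = DAX1-transfected cells with DMSO and 100% = empty-vector control cells with DMSO; inhibition shows as a rise in luminescence from relieved DAX1 repression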
hcDAF12 agonist = activates DAF-12 receptor from parasite H. contortus. activation, % at 6.8 µM. HEK293 hcDAF-12 lit1-tk-luc reporter, luminescence; 0% DMSO, 100% Δ7-dafachronic acid. hit rate 1.4% among 370,000;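 active means activation above the mean of all tested compounds plus 3 SD, cut at about 5.5% in these data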;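 further: 100% = response to 3 µM Δ7-dafachronic acid high control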
LXRb hcDAF ctr = activates human LXR-beta, counter-screen for hcDAF-12 agonists; AID 743027; HEK293 Gal4-LXR tk-luc reporter, luminescence, 24 h; normalized: DMSO 0%, positive control 100%; shares compounds with hcDAF12 agonist; 3,400 tested, under 10 active; activation, % at 6.8 µM;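 active means mean percent activation of the reporter above a cutoff set as the average over tested compounds plus their standard deviation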
Target sequence (P55055 whole entry, looked up, the tested form may be a part): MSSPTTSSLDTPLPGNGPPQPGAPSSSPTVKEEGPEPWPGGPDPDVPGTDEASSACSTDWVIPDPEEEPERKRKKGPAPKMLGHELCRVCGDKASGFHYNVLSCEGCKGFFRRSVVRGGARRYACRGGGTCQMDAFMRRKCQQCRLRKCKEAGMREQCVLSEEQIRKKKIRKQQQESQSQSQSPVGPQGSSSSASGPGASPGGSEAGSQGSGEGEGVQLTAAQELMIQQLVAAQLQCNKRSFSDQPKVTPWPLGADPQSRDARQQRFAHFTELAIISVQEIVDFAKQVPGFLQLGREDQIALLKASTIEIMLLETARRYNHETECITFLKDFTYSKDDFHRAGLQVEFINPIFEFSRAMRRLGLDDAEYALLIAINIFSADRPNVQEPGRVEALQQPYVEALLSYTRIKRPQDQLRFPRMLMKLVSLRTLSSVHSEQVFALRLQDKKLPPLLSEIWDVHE
hcDAF12 conf = hcDAF-12 agonism, confirmation assay. shares compounds with hcDAF12 agonist. HEK293 hcDAF-12 lit1-tk-luc reporter, luminescence; % of Δ7-dafachronic acid response. activation, % at 6.8 µM. hit rate 61% among 3,400;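 active means mean activation across triplicate tests above the threshold derived from the earlier primary screen, cut at about 5.5% in these data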;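 further: 0% = DMSO only wells and 100% = 3 µM Δ7-dafachronic acid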
* marks the source's active call; other numbers are inactive results; / = no result shown.

SMILES | AHR activator | hgDAF-12 ag | DAX1 inh-1 | ssDAF-12 act | DAX1 inh-2 | hcDAF12 agonist | LXRb hcDAF ctr | hcDAF12 conf
Cn1c(CO)cnc1-c1ccccc1 | 1 | 0 | 0 | -2 | -1 | -2 | / | /
CN(CC(=O)Nc1ccc(F)cc1)C(=O)CN1C(=O)NC2(CCCc3ccccc32)C1=O (stereo not drawn) | 4 | -2 | 0 | 0 | 0 | 1 | / | /
O=S(=O)(c1cc(Cl)cc(Cl)c1)N1CCN(c2nc(-c3cccs3)nc3ccccc23)CC1 | / | 1 | / | -1 | / | 0 | / | /
CC1CCC(NC(=O)N(CCCl)N=O)CC1 (stereo not drawn) | 5 | 6 | -1 | 0 | 0 | 1 | / | /
Cc1ccc(C)c(OC(=O)c2cccnc2)c1 | 5 | / | / | / | -1 | / | / | /
Cc1ccn2cc(CSc3ccccc3)nc2c1 | -3 | 12* | 2 | 0 | 2 | 6.6* | 1 | 5
COc1ccc(OCc2cc(C(=O)N(Cc3nccn3C)C(C)C)no2)c2ccccc12 | 20 | 7 | -1 | 0 | 0 | 7.3* | 0 | 6.9*
CSc1ccc(CNC(=O)Cc2ccc(NC(=O)C3=C(C)OCCS3)cc2)cc1 | 3 | 8 | -2 | 0 | -1 | 7.1* | 1 | 6.5*
Cc1ccnc(NC(=O)CNC(=O)c2cccs2)c1 | 6 | 2 | 0 | -1 | 4 | -1 | / | /
COc1ccc(CNC(=O)Cc2c(C(=O)O)[nH]c3ccccc23)c(OC)c1 | 12 | 1 | 0 | 1.9* | 1 | 6.9* | 0 | 2
O=C(O)c1ccc(N/N=C/c2cccc3cccnc23)cc1 | 20 | 13* | 3 | 2.0* | 1 | 8.1* | 1 | 7.9*
Cc1ccc(C(=O)/C=C/c2c[nH]c3ccccc23)cc1 | 52* | 8 | 1 | 0 | 2 | 8.6* | 0 | 4
CN(C)C(=O)Cn1cc(S(=O)(=O)Cc2ccccc2)c2ccccc21 | 6 | 1 | 0 | -1 | 0 | 6.6* | 0 | 3
CCOC(=O)c1nn(-c2ccc(C)cc2)cc1C(=O)c1ccccc1 | 1 | 13* | 3 | 0 | 3 | 6.9* | 1 | 5.7*
C#Cc1ccc([C@H]2C=C(C(=O)OCC=C)O[C@@H](OCc3ccc(CO)cc3)C2)cc1 | 11 | 2 | 0 | -2 | 0 | -1 | / | /
O=C(NCCc1c[nH]c2ccccc12)OCc1cn(Cc2cccc(Cl)c2)nn1 | / | 7 | 0 | -1 | / | 6.6* | 0 | -1
CN(C)c1ccc(C(=O)Nc2nc3c(s2)CCCC3)cc1 | 11 | 12* | 3.8* | -1 | -2 | 7.7* | 2 | 8.4*
CCOC(=O)c1[nH]c2ccc(OC)cc2c1NC(=O)c1ccc(OC)c(OC)c1 | 3 | 0 | 0 | 0 | -2 | -2 | / | /
COc1ccccc1-c1nnc(SC/C(O)=C(\C#N)c2nc3ccccc3[nH]2)n1C1CCCCC1 | 16 | -1 | 1 | -1 | 1 | 2 | / | /
O=C(Nc1ncccn1)c1cccc(F)c1 | 1 | 8 | 0 | 0 | -1 | 7.0* | 0 | 1
O=C(/C=C/Nc1cccc(F)c1)c1ccco1 | 16 | 12* | 3 | 1.4* | 3 | 8.8* | 1 | 8.1*
NS(=O)(=O)c1ccc(NC(=S)NCc2ccco2)cc1 | 8 | 1 | 0 | -1 | 2 | 7.2* | 0 | 5
O=C(c1ccc(C(F)(F)F)cc1)N(CCCn1ccnc1)C(c1ccccn1)c1nc2ccccc2[nH]1 (stereo not drawn) | / | 5 | 2 | 0 | / | 7.5* | 0 | 5
Cc1ccc(Nc2nc3ccccc3nc2-n2nc(C)cc2C)cc1 | 7 | 6 | 0 | 0 | 0 | 8.8* | 0 | 2
Nc1ncnc(Nc2ccc(F)cc2)n1 | -1 | 0 | 0 | -2 | -1 | -2 | / | /
SMILES | AHR activator | hgDAF-12 ag | DAX1 inh-1 | ssDAF-12 act | DAX1 inh-2 | hcDAF12 agonist | LXRb hcDAF ctr | hcDAF12 conf
O=C(NCCc1c[nH]c2ccccc12)c1cnc2sccn2c1=O | 30 | 10 | 3 | 1.4* | 3 | 8.6* | 1 | 8.9*
O=C(/C=C/c1ccccc1O)c1ccc(Cl)cc1 | 66* | 9 | 1 | 1 | -1 | 6.8* | 0 | 4
O=C(COC(=O)Cn1ccc(=O)[nH]c1=O)Nc1ccc(F)cc1 | 1 | 2 | 0 | -1 | 0 | 0 | / | /
CN(Cc1ccccc1)C(=O)CCS(=O)(=O)c1ccc2c(c1)NC(=O)CS2 | 0 | / | / | / | 0 | / | / | /
Nc1c(N)c2ccccc2oc1=O | 9 | 1 | 0 | 0 | 0 | 0 | / | /
COC(=O)C1=C(Nc2ccccc2NC(=O)c2ccccc2C(=O)O)CSC1 | 27 | 9 | 3 | 1.7* | 3 | 7.5* | 0 | 4
COc1ccc(-c2csc(NC(=O)c3ccco3)n2)cc1 | -2 | 9 | 1 | 0 | 2 | 2 | / | /
O=C1Nc2ccc(Br)cc2C12NNc1ccccc1O2 (stereo not drawn) | 60* | 2 | 0 | 0 | -1 | 6.9* | 0 | 2
CS(=O)(=O)Nc1ccc(-c2cn3cccnc3n2)cc1 | 7 | 3 | 0 | -1 | -1 | 2 | / | /
O=c1[nH]c2ccccc2nc1/C=C(\O)c1cccs1 | 48* | 10* | 2 | 0 | 2 | 7.8* | 1 | 13*
COc1ccc(C2C(C#N)=C(C)NC3=C2C(=O)c2ccccc23)cc1 (stereo not drawn) | 3 | -1 | 0 | -1 | -1 | 2 | / | /
O=C(COc1ccc(C(=O)c2ccccc2)cc1)Nc1ncccc1O | 16 | 2 | -1 | 0 | 0 | -1 | / | /
O=C(NCCS(=O)(=O)N1CCN(Cc2ccccc2)CC1)c1ccc(F)cc1 | 1 | 1 | -1 | -2 | 0 | -1 | / | /
CC(C)C(=O)N1CCCCCCN1C(=O)C(C)C | / | -1 | -1 | 0 | 4.4* | 7.8* | 0 | -1
O=C(CCCOc1ccccc1)N1CCN(c2ccccn2)CC1 | 22 | 8 | 2 | 0 | 1 | 10* | 1 | 6.4*

Assay outcomes as filed in PubChem BioAssay.
